Our source for the Potency and activity, negative = inhibition values is PubChem BioAssay AID1347417 (National Center for Advancing Translational Sciences (NCATS), 2020).

SMILES strings stand for the structures. Screen size: about 120,000 compounds; about 5,300 (4.4%) were called active. Where a call stands in place of a potency, no number is given. Not shown: some 22% with an inconclusive outcome. This is one part of a sample in which actives are shown more often than they occur. Unmarked numbers belong to inactive results. Calls follow the shape of the dose curve; as a rule, active = well fitted inhibition curve with a large enough effect; inconclusive = small, poorly fitted or top-dose-only effect; inactive = no such curve, though single readings can be large or run the other way.
Potency is read from the fitted curve at half-maximal effect.

The experiment is described as follows: qHTS Primary assay for Inhibitors of Plasmodium falciparum Dd2 growth in vitro. Also: nearly all actives have a fitted effect of over 65% in size. The note with it: P. falciparum Dd2 growth, SYBR Green, 72 h; series mostly up to 28.9 µM. In outline:
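Infected erythrocytes (Dd2, 0.3% parasitemia, 2.5% hematocrit final) are added to compound in RPMI-1640/Albumax II medium, grown 72 h at 37C in low oxygen, then lysed with saponin/Triton-X containing SYBR Green and read by fluorescence.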
`Cc1nn2c(c1-c1ccccc1Oc1ccccc1)N(C(=O)C(C)C)CCC2`: the Potency was 10 µM (active).

Take `Cc1nn2c(c1-c1ccccc1N1CCCC1)N(C(=O)c1ccc(Oc3ccccc3)cc1)CCC2`: the Potency result was “inactive”.

Consider `Cc1nn2c(c1-c1ccnn1C(C)C)N(C(=O)c1ccc(Oc3ccccc3)cc1)CCC2`, for which the Potency entry was “inactive”.

With `c1ccc(-c2nnc(CN3CCN(c4cnccn4)CC3)o2)cc1`, the Potency entry is “inactive”.

Turning to `COc1ccc(CCNc2nc(-c3ccc(F)cc3)cc(C(F)(F)F)n2)cc1OC`, the Potency result is “inactive”.

Consider `COc1ccc(Nc2ncc(C(=O)Nc3cc(C)ccc3OC)c3ccccc23)cc1`, for which the Potency entry was “inactive”.

On to `COc1cc(Nc2nc(-c3ccc(OC)c(OC)c3)nc3ccccc23)cc(OC)c1`, for which the Potency was 8.91 µM (active).

`COc1ccc(OCc2nc(C)c(CCO)c(=O)n2CC(=O)Nc2ccccc2C)cc1`: the Potency result is “inactive”.

With `CCC(C)NC(=O)CN1CN(c2ccccc2)C2(CCN(C(=O)c3ccccc3OC)CC2)C1=O` (configuration not stated), the Potency result was “inactive”.

`O=C(NC1CC(=O)N(Cc2ccccc2C(F)(F)F)C1)c1ccc[n+]([O-])c1` (configuration not stated): the Potency result is “inactive”.

As to `O=C(c1cn2ccsc2n1)N1CCn2nc(C(O)c3ccccc3)cc2C1` (configuration not stated), the Potency entry was “inactive”.

Take `COC[C@@H]1CN(C(=O)c2cc(C)oc2C)C[C@H]1c1nc(C2CC2)no1`: the Potency result was “inactive”.

Turning to `Cc1cc2nc(NC(=O)c3ccc(S(=O)(=O)N4CCOCC4)cc3)sc2cc1C`, the Potency entry is “inactive”.

For the molecule `CN(C)c1cccc(C(=O)Nc2nc3ccc(S(=O)(=O)NC(C)(C)C)cc3s2)c1`, the Potency is 11.2 µM (active).

On to `NS(=O)(=O)c1ccc2nc(NC(=O)COc3ccccc3)sc2c1`, for which the Potency result is “inactive”.

For the molecule `CCOCCOC1CCN(C(=O)Cc2cccc(OC)c2)CC1`, the Potency result was “inactive”.

On to `Cc1cccc(C)c1NC(=O)N1CCC(OC2CCN(S(C)(=O)=O)CC2)CC1`, for which the Potency entry was “inactive”.

Turning to `Cc1ccc(NC(=O)N2CCC(OC3CCN(S(C)(=O)=O)CC3)CC2)cc1F`, the Potency is 0.447 µM (active).

With `CS(=O)(=O)N1CCC(OC2CCN(C(=O)c3cccc(Cl)c3)CC2)CC1`, the Potency entry was “inactive”.

Regarding `Cc1ccccc1CNC(=O)c1ccc(NC(=O)N2CCCCc3ccccc32)cc1`, the Potency result was “inactive”.

As to `CCCNC(=O)[C@@H]1Cc2cn(Cc3cc(C)on3)c3cccc(c23)[C@H](CC(C)C)N1`, the Potency entry is “inactive”.

For the molecule `Cc1ccc(C2CC(=O)Nc3c2c(C2CC2)nn3C)c(C)c1F` (configuration not stated), the Potency result is “inactive”.

Regarding `Cc1cccc(CN2CCc3ncc(C(=O)NCc4ccccc4)n3CC2)n1`, the Potency result was “inactive”.

Consider `Cn1ccnc1C(=O)N1CCC2(CC1)CN(c1ncccn1)CC2CO` (configuration not stated), for which the Potency entry was “inactive”.

In the case of `O=C(CC1COCCN1)NCCc1nc(-c2ccccn2)no1` (configuration not stated), the Potency entry is “inactive”.

For the molecule `CN1CCC(N2CC[C@H](c3nc4ccccc4s3)C2)CC1`, the Potency result was “inactive”.

`COc1cccc(NC(=O)N(Cc2cn(C)c3ccccc23)C2CCCCCC2)c1`: the Potency was 6.31 µM (active).

With `c1ccc2c(c1)CNC1(CCN(Cc3cccc4ccccc34)CC1)CO2`, the Potency was 2 µM (active).

Take `COc1ccc(-c2cc(N3CCCC(NC(=O)c4cc(F)ccc4Cl)C3)n[nH]2)cc1` (configuration not stated): the Potency was 8.91 µM (active).

Regarding `CC(=O)Nc1cccc(-c2nnc3n2CCCC3)c1`, the Potency entry was “inactive”.

On to `Cc1cccc(N2CCN(C(=O)c3cc4n(n3)CC(c3ccc(Cl)cc3)OC4)CC2)c1` (configuration not stated), for which the Potency result is “inactive”.

As to `CCOC(=O)c1ccc(N2C(=O)c3[nH]nc(-c4ccccc4)c3C2c2ccc(C(C)C)cc2)cc1` (configuration not stated), the Potency is 7.94 µM (active).

`CC[C@H]1CN(C(=O)Nc2ccccc2)CC[C@H]1CC(=O)Nc1ccccc1`: the Potency entry was “inactive”.

`CC1(C)[C@H](Cc2cc(CC3CCCCC3)on2)C[C@@H]1NC(=O)C1CCC1`: the Potency is 11.2 µM (active).

Consider `COC[C@H]1CCCN1Cc1nc(C2(O)CCN(CC3CCCCC3)CC2)cs1`, for which the Potency is 10 µM (active).

In the case of `CC(C)c1ccc(CNC(=O)c2noc(-c3ccc[nH]c3=O)n2)cc1`, the Potency entry is “inactive”.

Consider `C=CCN(C)C[C@H]1CN2CC[C@H]1C[C@@H]2CNC(=O)Nc1cccc(SC)c1`, for which the Potency entry is “inactive”.

On to `Cc1cc(OC2CN([S+](=O)([O-])c3cccs3)C2)ccc1F`, for which the Potency entry was “inactive”.

On to `COCCNC(=O)c1ccc2c(c1)N=C(C)c1cc(C)ccc1S2`, for which the Potency result is “inactive”.

As for `COc1cccc(CCC(=O)N2CCCC2c2nc(C3CCOCC3)no2)c1` (configuration not stated), the Potency entry was “inactive”.

Consider `O=C(C1CC1)N1CCc2cc(Br)cc(S(=O)(=O)N3CCN(c4ccccc4F)CC3)c21`, for which the Potency result is “inactive”.

Consider `O=C1CN(Cc2cc3cc4c(cc3[nH]c2=O)OCO4)CCCN1`, for which the Potency result is “inactive”.

As to `COCCNC(=O)CCc1cc2ccc(C)cc2[nH]c1=O`, the Potency result is “inactive”.

Regarding `O=C(NCCCN1CCOCC1)C1CCN(C(=O)N2CC3CC(C2)[C@H]2CCCC(=O)N2C3)CC1` (some centres not stated), the Potency entry was “inactive”.

Take `O=C(O)c1ccnc(-c2ccnc(NCCN3CCCCC3CO)n2)c1` (configuration not stated): the Potency result is “inactive”.

As for `CCOc1ccc(C2Cn3nnc(-c4nc(-c5cccc(F)c5)no4)c3CO2)cc1` (configuration not stated), the Potency entry was “inactive”.

In the case of `CCc1nc2ccc(C(=O)N3CCN(c4cc(Cl)ccc4C)CC3)cc2nc1CC`, the Potency was 11.2 µM (active).

`COc1cccc(N2C(=O)NC(=NC3CCCCC3)C23CCN(CC2CC2)CC3)c1`: the Potency entry was “inactive”.

Take `CN1c2cc(C(=O)Nc3ccccc3)ccc2C(=O)N2CCCCCC21` (configuration not stated): the Potency result is “inactive”.

Regarding `Cc1ccc(N2CCN(C(=O)c3ccc4c(c3)N(C)C3CCCCCN3C4=O)CC2)cc1` (configuration not stated), the Potency entry is “inactive”.

For the molecule `O=C(NCc1ccccc1)[C@H]1CN2CCC1C[C@@H]2Cn1cc(-c2ccc(F)cc2)nn1` (some centres not stated), the Potency result was “inactive”.

Consider `COc1ccc(Cl)cc1C(=O)N1CCN(c2cc(C(F)(F)F)nc(C)n2)CC1`, for which the Potency result is “inactive”.

`Cc1ccc(NC(=O)CN2c3ccccc3S(=O)(=O)c3ccccc32)cc1F`: the Potency entry was “inactive”.

As to `O=C(NCc1cnn(Cc2ccccc2)c1)c1ccc2oc(-c3cccc(F)c3)nc2c1`, the Potency result is “inactive”.

For `COc1ccc(OC)c(-c2noc(N3CCN(c4cc(Cl)ccc4C)CC3)n2)c1`, the Potency was 8.91 µM (active).

For the molecule `O=C(CC1=C2CCCCC2NC1=O)Nc1ccccc1F` (configuration not stated), the Potency result was “inactive”.

In the case of `Cc1ccc(-n2nc3n(c2=O)CCN(C(=O)C(C)(C)C)C3)cc1`, the Potency result is “inactive”.

Turning to `O=C(CCc1cccnc1)N1CCc2c(n(CCOc3ccccc3)n(-c3ccccc3)c2=O)C1`, the Potency result is “inactive”.

On to `Cc1nc(-c2ccccc2)cc([C@H]2CN3CC[C@H]2C[C@@H]3CNC2CCN(C)CC2)n1`, for which the Potency result is “inactive”.

`NCc1ccc(-c2cncnc2)cc1`: the Potency result was “inactive”.

Regarding `COC[C@H]1CCCN1Cc1nc(C2(O)CCN(C(=O)C3CCOCC3)CC2)cs1`, the Potency entry was “inactive”.

For `CCCCS(=O)(=O)c1oc(-c2cccs2)nc1S(=O)(=O)c1ccccc1`, the Potency is 10 µM (active).

In the case of `O=C(CN1C(=O)COc2ccc(S(=O)(=O)N3CCOCC3)cc21)N1CCN(c2cccc(Cl)c2)CC1`, the Potency entry is “inactive”.

In the case of `O=C(NC1CCCN(c2cc(-c3ccc(Cl)cc3)[nH]n2)C1)c1ccncc1` (configuration not stated), the Potency result is “inactive”.

With `Cn1nccc1CN1CC(Oc2ccc(F)c(F)c2)C1`, the Potency entry is “inactive”.

For the molecule `COC(=O)c1ccc(NC(=O)c2cccc3c2C(=O)N(C2CCCCC2)C3)cc1`, the Potency entry was “inactive”.

Turning to `Cc1cc(OC2CN([S+](=O)([O-])c3ccccc3)C2)ccc1F`, the Potency result is “inactive”.

As for `O=C(CCC1CCCN(S(=O)(=O)c2ccc(F)cc2)C1)NC1CCS(=O)(=O)C1` (configuration not stated), the Potency entry was “inactive”.

`NC(=O)Cn1ccc2cc(OCC3CCN(c4cnccn4)CC3)cnc21`: the Potency entry is “inactive”.

For the molecule `O=C(c1ccoc1)N1CCC(N2CC3CC(C2)[C@H]2CCCC(=O)N2C3)CC1` (some centres not stated), the Potency result was “inactive”.

As for `COc1ccc(CN2CCC3(COc4ccccc4C(=O)N3)C2)cc1` (configuration not stated), the Potency entry is “inactive”.

For `COc1ccc(S(=O)(=O)c2c(Nc3ccc(C)cc3)sc(C(=O)c3ccc(C)cc3)c2N)cc1`, the Potency is 10 µM (active).

With `CCOc1ccccc1NC(=O)N1c2ccccc2CC1c1nc(C(C)C)no1` (configuration not stated), the activity, negative = inhibition is -4.28% [at 5.79 µM].

In the case of `COc1ccc(NC(=O)C2CN(S(=O)(=O)c3cccnc3)CC23CCCCC3)cc1F` (configuration not stated), the Potency result was “inactive”.

Turning to `CCC(CC)C(=O)N[C@H]1C[C@@H](Cc2cc(COc3ccccc3)on2)C1(C)C`, the Potency result was “inactive”.

For `COc1ccccc1C(=O)Nc1ccc2c(c1)CN(Cc1ccccc1)C(=O)C(C)O2` (configuration not stated), the Potency entry was “inactive”.

Regarding `COc1ccc(NC(=O)O[C@@H]2CO[C@H]3[C@@H]2OC[C@@H]3NC(=O)C2CCCCC2)cc1`, the Potency result was “inactive”.

Regarding `COC(=O)c1ccc(NC(=O)c2cnn(-c3ccc(Cl)cc3)c2C2CCN(C(=O)OC(C)(C)C)CC2)cc1`, the Potency is 7.94 µM (active).

Regarding `COc1ccc(-c2noc([C@@H](C)NCc3ccc(F)cc3)c2C(=O)O)cc1`, the Potency result is “inactive”.

For the molecule `Cc1ccc(-c2nnc(Nc3cccc(Br)c3)c3ccccc23)cc1S(=O)(=O)NCC1CCCO1` (configuration not stated), the Potency is 11.2 µM (active).

Turning to `c1cc(CN2CCCCCC2)cc(-c2nc(C3CCOC3)no2)c1` (configuration not stated), the Potency is 8.91 µM (active).

`O=C(CCS(=O)(=O)c1cc(Br)cc2c1N(C(=O)C1CC1)CC2)Nc1ccc(C(F)(F)F)cc1`: the Potency is 1.12 µM (active).

Consider `COc1ccc(-c2cc(-c3ccc(F)cc3)nc3c2COc2ccccc2-3)cc1`, for which the Potency entry is “inactive”.

Turning to `COc1ccccc1N1CCN(C(=O)c2ccccc2-c2ncc[nH]2)CC1=O`, the Potency result was “inactive”.

Regarding `O=C1NCCOCCN(C(=O)Nc2ccccc2)[C@@H]2CCCC[C@H]12`, the Potency result is “inactive”.

Take `CCNS(=O)(=O)c1cc(-c2nnc(Nc3cccc(C(F)(F)F)c3)c3ccccc23)ccc1C`: the Potency entry was “inactive”.

Take `COc1cccc(SCC(=O)NCc2cc3n(n2)CCNC3)c1`: the Potency entry was “inactive”.

Consider `O=C1OC[C@@H]2CCN(Cc3ccncc3)Cc3ccc(F)cc3N12`, for which the Potency result was “inactive”.

For `COc1c(F)cccc1CN1CCOc2cc([S+](=O)([O-])N(C)C)ccc2C1`, the Potency result was “inactive”.

Consider `C[C@H](O)c1onc(-c2ccc(F)cc2)c1C(=O)N1CCC1`, for which the Potency result is “inactive”.

As for `CCOC(=O)C1CCN(C(=O)c2cccc3c2CCN3C(=O)Nc2ccccc2)CC1`, the Potency is 11.2 µM (active).

`N#Cc1nc(/C=C/c2ccc(F)cc2)oc1NCc1ccc(F)cc1`: the Potency result was “inactive”.

In the case of `O=C1OC[C@@H]2CCN(Cc3ccccc3)Cc3ccccc3N12`, the Potency entry was “inactive”.

Take `COc1ccc(-c2cc([C@H]3CN4CC[C@H]3C[C@@H]4COC(=O)NC(C)C)nc(C)n2)cc1`: the Potency result was “inactive”.

For `O=C(c1ccncc1)N1CCC(C2CCN(Cc3cccc(F)c3F)CC2)C1` (configuration not stated), the Potency result was “inactive”.

`CCOC(=O)c1[nH]ncc1C1CC(=O)Nc2c1cnn2Cc1cccnc1` (configuration not stated): the Potency entry is “inactive”.

Take `Nc1nc2c(s1)C(c1ccccc1)CC(=O)N2` (configuration not stated): the Potency entry is “inactive”.
